Activity calls are given as the source filed them. Cut-off read from the data, not from the text of the source, unless noted: active = inhibition above about 25%; inactive = the rest.
Legend:
[1] = molecular target: Nuclear receptor coactivator 3 (Homo sapiens) (UniProt Q9Y6Q9); experiment: NCOA3 GAL4-fusion reporter inhibition – cell-based, luminescence, quadruplicate, confirmation (AID 588792;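 active = mean inhibition over 43.08%, the solvent-only control mean plus 3 SD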;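 note: 0% = DMSO treated cells and 100% = gossypol at 36 µM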); settings: HEK293 GAL4-SRC3 luciferase reporter, at 3.6 µM, hits give high values
[2] = tested on: transactivating tegument protein VP16 (Human herpesvirus 1), Gal4-VP16 luciferase reporter; experiment: repression of VP16-driven luciferase reporter – cell-based, luminescence, high throughput, counter-screen for SRC3 inhibitor project (AID 588794; in the data active = inhibition above about 30%); settings: mammalian cells, at 3.6 µM, hits give high values
[3] = molecular target: Nuclear receptor coactivator 1 (Homo sapiens) (UniProt Q15788); experiment: NCOA1 GAL4-fusion reporter inhibition – cell-based, luminescence, quadruplicate, confirmation (AID 588820;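 active = mean inhibition above 46.68%, the untreated control wells mean plus 3 SD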;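 note: 0% = DMSO wells and 100% = gossypol 36 µM treated wells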); settings: HEK293 GAL4-SRC1 luciferase reporter, at 3.6 µM, hits give high values
[4] = repression of VP16-driven luciferase reporter – cell-based, luminescence, high throughput, counter-screen for SRC1 inhibitor project (AID 588824); settings: cell-based VP16 transactivation luciferase luminescence; at 3.6 µM; hits give high values
[5] = StAR promoter reporter inhibitors, counter-screen for LRH-1 inverse agonist project, cell-based, luminescence, high throughput (AID 651611; in the data active = inhibition above about 28%); settings: StAR promoter luciferase reporter counterscreen, at 3.6 µM, hits give high values
[6] = molecular target: Nuclear receptor subfamily 5 group A member 2 (Homo sapiens) (UniProt O00482); experiment: NR5A2 activity suppression in reporter cells – cell-based, luminescence, confirmation (AID 651613; in the data active = inhibition above about 42%;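 note: HEK293T cells co-transfected with LRH-1 and StAR promoter luciferase reporter; 0% = vehicle wells and 100% = parental cells lacking receptor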); settings: cell-based LRH-1 luciferase reporter, inverse agonism; at 3.6 µM; hits give high values
[7] = molecular target: Steroidogenic factor 1 (Homo sapiens) (UniProt Q13285); experiment: inverse agonism at SF1 nuclear receptor – cell-based, luminescence, high throughput, counter-screen for LRH-1 inverse agonist project (AID 651614; in the data active = inhibition above about 44%;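 note: cells cotransfected with StAR promoter reporter and SF1 expression vector; 0% = vehicle on cells with receptor and 100% = vehicle on cells lacking receptor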); settings: cell-based SF1 luciferase reporter, at 3.6 µM, hits give high values
[8] = compounds suppressing VP16-driven luciferase signal – cell-based, luminescence, high throughput, counter-screen for LRH-1 inverse agonist project (AID 651615; in the data active = inhibition above about 33%); settings: Gal4-VP16 luciferase reporter cells, at 3.6 µM, hits give high values

Measured: inhibition

Nuclear receptor subfamily 5 group A member 2 (Homo sapiens), sequence (O00482 whole entry, looked up): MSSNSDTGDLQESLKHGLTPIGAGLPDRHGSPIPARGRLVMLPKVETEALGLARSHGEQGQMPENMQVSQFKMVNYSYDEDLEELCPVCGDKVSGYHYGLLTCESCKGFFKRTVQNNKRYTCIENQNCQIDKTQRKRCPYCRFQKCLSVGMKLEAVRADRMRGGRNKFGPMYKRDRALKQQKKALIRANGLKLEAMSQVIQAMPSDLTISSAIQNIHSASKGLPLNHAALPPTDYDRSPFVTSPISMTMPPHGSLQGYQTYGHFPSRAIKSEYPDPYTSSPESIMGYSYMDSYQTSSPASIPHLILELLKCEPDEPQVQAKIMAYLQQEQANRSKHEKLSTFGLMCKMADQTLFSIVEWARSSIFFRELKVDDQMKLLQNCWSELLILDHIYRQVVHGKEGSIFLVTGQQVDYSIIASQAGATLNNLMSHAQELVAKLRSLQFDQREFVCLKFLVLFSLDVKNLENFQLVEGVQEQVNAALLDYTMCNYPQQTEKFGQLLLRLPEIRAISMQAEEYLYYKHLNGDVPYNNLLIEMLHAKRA
Nuclear receptor coactivator 3 (Homo sapiens), sequence (Q9Y6Q9 whole entry, looked up, the tested form may be a part): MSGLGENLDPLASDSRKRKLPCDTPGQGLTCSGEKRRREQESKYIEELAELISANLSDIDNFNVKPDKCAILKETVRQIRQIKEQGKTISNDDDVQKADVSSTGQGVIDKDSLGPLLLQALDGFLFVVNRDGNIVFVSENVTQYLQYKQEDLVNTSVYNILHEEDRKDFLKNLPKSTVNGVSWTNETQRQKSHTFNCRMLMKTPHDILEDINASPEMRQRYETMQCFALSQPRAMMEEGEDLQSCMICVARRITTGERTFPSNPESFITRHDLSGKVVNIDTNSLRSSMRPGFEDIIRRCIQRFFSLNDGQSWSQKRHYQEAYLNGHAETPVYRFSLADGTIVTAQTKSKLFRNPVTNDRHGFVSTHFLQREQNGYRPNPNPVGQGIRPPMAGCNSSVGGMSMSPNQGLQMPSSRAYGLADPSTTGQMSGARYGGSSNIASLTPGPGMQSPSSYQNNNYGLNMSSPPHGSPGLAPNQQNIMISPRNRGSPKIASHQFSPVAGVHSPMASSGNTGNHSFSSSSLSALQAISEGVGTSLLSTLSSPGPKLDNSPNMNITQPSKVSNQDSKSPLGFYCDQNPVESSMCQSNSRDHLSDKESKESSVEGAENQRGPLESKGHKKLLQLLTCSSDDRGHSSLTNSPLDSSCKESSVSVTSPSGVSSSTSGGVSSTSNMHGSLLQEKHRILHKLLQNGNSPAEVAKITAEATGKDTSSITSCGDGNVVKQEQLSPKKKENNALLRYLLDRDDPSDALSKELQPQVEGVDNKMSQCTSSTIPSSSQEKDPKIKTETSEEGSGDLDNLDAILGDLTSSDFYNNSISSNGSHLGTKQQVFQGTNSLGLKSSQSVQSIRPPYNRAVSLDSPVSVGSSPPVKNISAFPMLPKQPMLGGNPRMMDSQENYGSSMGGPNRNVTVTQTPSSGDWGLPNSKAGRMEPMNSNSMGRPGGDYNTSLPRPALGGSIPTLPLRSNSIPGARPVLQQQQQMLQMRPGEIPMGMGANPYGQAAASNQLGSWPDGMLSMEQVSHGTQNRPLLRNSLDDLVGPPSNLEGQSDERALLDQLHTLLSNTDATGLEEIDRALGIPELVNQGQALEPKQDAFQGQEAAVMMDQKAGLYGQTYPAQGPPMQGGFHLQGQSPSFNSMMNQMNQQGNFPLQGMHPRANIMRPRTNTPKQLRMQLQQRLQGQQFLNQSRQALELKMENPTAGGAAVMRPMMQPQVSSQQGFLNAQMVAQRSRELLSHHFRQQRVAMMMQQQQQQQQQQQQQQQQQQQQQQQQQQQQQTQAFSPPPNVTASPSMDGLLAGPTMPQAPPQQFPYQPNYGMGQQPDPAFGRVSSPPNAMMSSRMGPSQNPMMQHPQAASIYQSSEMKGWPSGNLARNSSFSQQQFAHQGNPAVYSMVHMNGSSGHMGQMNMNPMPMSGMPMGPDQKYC
Nuclear receptor coactivator 1 (Homo sapiens), sequence (Q15788 whole entry, looked up, the tested form may be a part): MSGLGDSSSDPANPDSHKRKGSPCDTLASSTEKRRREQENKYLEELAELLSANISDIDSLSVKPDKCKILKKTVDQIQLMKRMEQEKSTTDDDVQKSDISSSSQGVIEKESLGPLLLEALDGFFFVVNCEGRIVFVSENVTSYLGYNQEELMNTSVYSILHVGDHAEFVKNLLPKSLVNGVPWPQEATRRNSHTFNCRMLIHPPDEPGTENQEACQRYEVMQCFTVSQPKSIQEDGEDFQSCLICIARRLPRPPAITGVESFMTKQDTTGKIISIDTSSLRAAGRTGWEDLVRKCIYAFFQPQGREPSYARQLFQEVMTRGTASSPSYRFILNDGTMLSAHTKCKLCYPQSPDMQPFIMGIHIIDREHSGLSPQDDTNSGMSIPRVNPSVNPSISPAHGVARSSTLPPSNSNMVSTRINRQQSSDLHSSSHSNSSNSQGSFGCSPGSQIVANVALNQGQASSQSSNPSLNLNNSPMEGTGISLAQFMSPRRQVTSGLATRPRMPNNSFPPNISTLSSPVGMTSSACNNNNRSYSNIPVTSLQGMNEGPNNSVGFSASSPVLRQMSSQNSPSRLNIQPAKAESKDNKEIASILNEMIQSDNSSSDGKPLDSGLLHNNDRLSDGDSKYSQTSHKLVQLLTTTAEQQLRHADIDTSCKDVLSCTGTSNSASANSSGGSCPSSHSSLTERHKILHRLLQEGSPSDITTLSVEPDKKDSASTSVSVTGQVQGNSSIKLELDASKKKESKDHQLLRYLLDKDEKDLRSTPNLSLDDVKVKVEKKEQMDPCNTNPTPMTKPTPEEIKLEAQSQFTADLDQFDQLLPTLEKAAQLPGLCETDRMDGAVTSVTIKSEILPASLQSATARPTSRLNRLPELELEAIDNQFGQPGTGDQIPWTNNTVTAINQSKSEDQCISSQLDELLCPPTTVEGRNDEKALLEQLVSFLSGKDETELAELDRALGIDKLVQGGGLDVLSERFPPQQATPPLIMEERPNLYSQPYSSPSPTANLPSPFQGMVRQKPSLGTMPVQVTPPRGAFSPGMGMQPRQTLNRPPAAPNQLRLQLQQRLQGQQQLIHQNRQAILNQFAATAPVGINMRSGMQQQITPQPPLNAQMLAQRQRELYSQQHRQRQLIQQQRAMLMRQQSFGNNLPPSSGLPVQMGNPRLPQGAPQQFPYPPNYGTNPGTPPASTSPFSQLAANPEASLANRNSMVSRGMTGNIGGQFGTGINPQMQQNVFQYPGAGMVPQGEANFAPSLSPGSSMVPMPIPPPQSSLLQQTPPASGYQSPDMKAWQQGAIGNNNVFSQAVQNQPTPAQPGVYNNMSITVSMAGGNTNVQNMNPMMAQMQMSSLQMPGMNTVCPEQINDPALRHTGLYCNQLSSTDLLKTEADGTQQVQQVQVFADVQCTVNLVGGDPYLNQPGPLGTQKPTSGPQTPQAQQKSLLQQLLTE
Steroidogenic factor 1 (Homo sapiens), sequence (Q13285 whole entry, looked up, the tested form may be a part): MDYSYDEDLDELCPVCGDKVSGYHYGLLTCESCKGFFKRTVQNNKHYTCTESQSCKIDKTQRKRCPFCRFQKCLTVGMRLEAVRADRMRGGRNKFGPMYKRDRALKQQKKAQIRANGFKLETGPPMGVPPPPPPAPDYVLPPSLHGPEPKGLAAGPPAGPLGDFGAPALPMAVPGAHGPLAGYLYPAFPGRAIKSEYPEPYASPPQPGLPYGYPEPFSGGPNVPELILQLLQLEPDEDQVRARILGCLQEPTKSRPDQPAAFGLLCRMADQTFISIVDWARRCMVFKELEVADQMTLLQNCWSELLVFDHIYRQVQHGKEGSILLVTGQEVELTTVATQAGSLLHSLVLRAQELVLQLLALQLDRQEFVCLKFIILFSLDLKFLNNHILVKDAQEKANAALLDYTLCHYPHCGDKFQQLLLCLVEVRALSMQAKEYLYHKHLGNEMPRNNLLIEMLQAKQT

COC(=O)[C@]12OC[C@]34C([C@@H](O)[C@@H]1O)[C@]1(C)CC(=O)C(O)=C(C)[C@@H]1C[C@H]3OC(=O)[C@H](O)[C@@H]24 (stereo not given in full)
active: [1] 71.6% | [2] 64.2% | [4] 68.8%
inactive: [3] -32.4%

C=C1C(=O)[C@@]23C[C@H]4[C@@H]5[C@@]6(C)CCC[C@@]57[C@@H]2[C@@H](O)[C@@H]1C[C@H]3[C@H]7N4C6
inactive: [1] 3.71% | [2] 22% | [3] 26.6% | [4] 20.9%

O=C1/C(=C/c2ccccc2)C[C@@]2(O)[C@H]3Cc4ccc(O)c5c4[C@@]2(CCN3CC2CC2)C1O5 (stereo not given in full)
active: [1] 92.8% | [2] 73.1% | [3] 85.4% | [4] 73.2%

CC(C)CC(NC(=O)CCCNC(=O)CCC(=O)OC1O[C@H]2OC3(C)CC[C@H]4[C@H](C)CCC(C1C)C24OO3)C(=O)O (stereo not given in full)
active: [1] 54.4% | [2] 77.2% | [3] 53.3% | [4] 76.9% | [5] 72.2% | [6] 101% | [7] 91% | [8] 86.4%

Cc1cc(-c2ccccc2)cc(-c2ccccc2)[n+]1CCc1ccccc1
inactive: [1] 37.8% | [3] 27.1%
active: [2] 52.1% | [4] 51.7% | [5] 51.1% | [6] 91.6% | [7] 75.2% | [8] 73.2%

COc1ccc(-n2nnnc2C(CCc2ccccc2)N2CCC(n3c(=O)[nH]c4ccccc43)CC2)cc1 (stereo not given)
inactive: [1] 25.2% | [2] 8.54% | [3] 2.43% | [4] 9.95% | [6] 28.1% | [7] 30.3%
active: [5] 48.7% | [8] 33.6%

O=c1[nH]c2ccccc2n1C1CCN(C(c2ccnc3ccccc23)c2nnnn2-c2ccc3c(c2)OCCO3)CC1 (stereo not given)
inactive: [1] 8.29% | [2] 6.76% | [3] -26.3% | [4] 8.7%

CC[n+]1c(-c2ccccc2)c2cc(N)ccc2c2ccc(N)cc21
inactive: [1] -43.8% | [3] 40.9%
active: [2] 52.4% | [4] 41.4% | [5] 68.7% | [6] 92.5% | [7] 77.7% | [8] 84.8%

O=c1[nH]c2ccccc2n1C1CCN(C(CCc2ccccc2)c2nnnn2C2CCCC2)CC1 (stereo not given)
inactive: [1] 23.4% | [2] 7.82% | [3] -2.66% | [4] 10.8%

c1ccc(-c2cc(-c3ccccc3)[n+](-c3ccccc3)c(-c3ccccc3)c2)cc1
active: [1] 61.7% | [2] 75.9% | [3] 49.1% | [4] 81.6% | [5] 69.6% | [6] 104% | [7] 81.3% | [8] 89.4%

CN(C)c1ccc(-[n+]2c(-c3ccccc3)cc(-c3ccccc3)cc2-c2ccccc2)cc1
active: [1] 84.6% | [2] 86.2% | [3] 52.3% | [4] 83.5% | [5] 79.2% | [6] 107% | [7] 91.6% | [8] 92%

CCC(C)(O)C(=O)OC1C(=O)OC2CC3C(C)=CC(O)C(O)C3(C)C3C4(O)OCC23C1C(C)C4O (stereo not given)
active: [2] 65.8% | [4] 72% | [5] 79.5% | [6] 103% | [7] 92.4% | [8] 87%
inactive: [1] 38.8% | [3] 36.7%

N=c1c2c(n(Cc3ccc(Cl)cc3Cl)c3c1CCC3)CCCC2
inactive: [3] 41.2%
active: [1] 43.5% | [2] 62.9% | [4] 63.4%
